From PubChem BioAssay
The source made the active and inactive calls.

Columns and labels:
[1] = molecular target: Albumin (Bos taurus) (UniProt P02769); test: bovine serum albumin binders on microarray, profiling panel, artefact control for SMM control protein annotation, biochemical, small-molecule microarray, Alexa647 label, 635/667 nm fluorescence (AID 1118); conditions: BSA-A647 binding, fluorescence 635 nm, higher = more signal;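 also: score merges 667 nm emission intensity and signal-to-noise per printed compound spot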
Chain of Albumin (Bos taurus) (P02769 whole entry, looked up): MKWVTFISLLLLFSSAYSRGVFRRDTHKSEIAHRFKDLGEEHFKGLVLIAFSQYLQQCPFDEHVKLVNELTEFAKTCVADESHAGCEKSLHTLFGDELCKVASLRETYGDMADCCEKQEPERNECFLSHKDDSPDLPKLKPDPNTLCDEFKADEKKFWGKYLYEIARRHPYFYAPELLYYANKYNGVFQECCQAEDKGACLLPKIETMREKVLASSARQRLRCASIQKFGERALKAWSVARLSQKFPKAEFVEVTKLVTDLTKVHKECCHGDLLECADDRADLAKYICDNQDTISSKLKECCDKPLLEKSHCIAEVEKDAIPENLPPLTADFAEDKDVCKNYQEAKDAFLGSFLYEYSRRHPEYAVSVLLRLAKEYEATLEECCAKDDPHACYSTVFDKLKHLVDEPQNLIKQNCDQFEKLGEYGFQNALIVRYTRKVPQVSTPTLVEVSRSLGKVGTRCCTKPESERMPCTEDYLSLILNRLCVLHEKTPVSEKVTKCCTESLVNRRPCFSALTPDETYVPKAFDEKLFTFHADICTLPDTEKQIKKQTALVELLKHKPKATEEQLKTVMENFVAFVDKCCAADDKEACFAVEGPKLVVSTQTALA

[2] = small-molecule microarray binders of probe aXIP, primary screen, biochemical, NeuroSMM set, 635/667 nm fluorescence (AID 1119); conditions: higher = more signal, called active from +8 up or from −8 down;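 also: probe is the protein aXip251-270 applied at 1 µg/mL to compound-printed slides; binding of probe to printed compounds measured as 667 nm fluorescence plus signal to noise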
[3] = small-molecule binders of probe aNOTCH3, primary screen, biochemical, small-molecule microarray, 635/667 nm fluorescence (AID 1120); conditions: higher = more signal;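 also: probe is a biotin-tagged antibody raised against NOTCH3 rather than NOTCH3 protein; score merges spot fluorescence near 667 nm with spot signal to noise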
[4] = small-molecule binders of probe aNOTCH2, primary screen, biochemical, small-molecule microarray, 635/667 nm fluorescence (AID 1121); conditions: higher = more signal;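 also: score merges feature fluorescence read at 667 nm with its signal to noise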
[5] = molecular target: Carbonic anhydrase 2 (Homo sapiens) (UniProt P00918); test: CAII small-molecule binders, profiling panel, biochemical, small-molecule microarray, Alexa647-labelled CAII (AID 1122); conditions: CAII-A647 binding fluorescence, higher = more signal
[6] = COS7 lysate on small-molecule microarray, probe aHis, 635 nm (AID 1123); conditions: COS7 cell lysate, fluorescence, higher = more signal;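 also: z-score combines 667nm fluorescence intensity with signal-to-noise per printed compound spot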
[7] = compound binding in COS7 lysate, probe aLAP1, primary screen, cell lysate, small-molecule microarray (AID 1124); conditions: probe aLAP1, fluorescence, higher = more signal;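 also: lysate comes from COS7 cells expressing LAP1 and is applied at 0.3 µg/mL; score merges spot fluorescence near 667 nm with signal-to-noise over triplicate slides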
[8] = system: Sam68 (KHDRBS1); test: Sam68 small-molecule binders, primary screen, biochemical, small-molecule microarray, 635 nm fluorescence (AID 1125); conditions: small-molecule microarray binding, higher = more signal;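 also: score merges 667 nm channel intensity with signal to noise over triplicate slides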
[9] = system: Chordin-like protein 2 (CHRDL2); test: CHRDL2 small-molecule binders, primary screen, biochemical, small-molecule microarray, 635 nm fluorescence (AID 1126); conditions: small-molecule microarray binding, fluorescence 635 nm; higher = more signal;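 also: printed compound slides probed with Chrdl2 protein at 4 µg/mL for 1 h at 4 C; score merges 667 nm emission intensity with signal to noise over three replicate slides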
[10] = molecular target: Concanavalin-A (Canavalia ensiformis) (UniProt P02866); test: ConA small-molecule binders, primary screen, artefact control for SMM control protein annotation, biochemical, small-molecule microarray, Alexa647 label, 635 nm (AID 1127); conditions: ConA-A647 binding fluorescence, higher = more signal;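 also: z combines 667 nm emission intensity with signal-to-noise across three replicate slides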
Chain of Concanavalin-A (Canavalia ensiformis) (P02866 whole entry, looked up): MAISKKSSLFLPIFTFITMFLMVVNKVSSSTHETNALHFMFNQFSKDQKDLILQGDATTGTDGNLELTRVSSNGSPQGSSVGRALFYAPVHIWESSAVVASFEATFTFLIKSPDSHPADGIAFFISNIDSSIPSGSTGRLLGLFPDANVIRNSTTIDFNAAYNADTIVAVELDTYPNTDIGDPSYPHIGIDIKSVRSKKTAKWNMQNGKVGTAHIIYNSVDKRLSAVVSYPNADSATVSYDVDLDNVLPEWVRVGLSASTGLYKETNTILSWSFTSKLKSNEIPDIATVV

[11] = anti-His antibody binders, primary screen, artefact control for SMM control protein annotation, biochemical, small-molecule microarray, 635 nm fluorescence (AID 1128); conditions: anti-His Alexa647 antibody binding, higher = more signal;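 also: score merges feature fluorescence with signal-to-noise for each printed compound spot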
[12] = system: Human papillomavirus type 1a E7 protein (residues 1-88); test: HPV1a E7 small-molecule binders, primary screen, biochemical, small-molecule microarray, residues 1-88, 635 nm (AID 1129); conditions: small-molecule microarray binding, fluorescence 635 nm; higher = more signal
[13] = molecular target: Focal adhesion kinase 1 (Homo sapiens) (UniProt Q05397); test: small-molecule microarray binders of FAK, primary screen, biochemical, 635/667 nm fluorescence, BSA, DTT (AID 1130); conditions: PTK2 binding, 635 nm fluorescence, higher = more signal;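 also: composite of spot emission at 667 nm and signal to noise over triplicate slides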
Chain of Focal adhesion kinase 1 (Homo sapiens) (Q05397 whole entry, looked up): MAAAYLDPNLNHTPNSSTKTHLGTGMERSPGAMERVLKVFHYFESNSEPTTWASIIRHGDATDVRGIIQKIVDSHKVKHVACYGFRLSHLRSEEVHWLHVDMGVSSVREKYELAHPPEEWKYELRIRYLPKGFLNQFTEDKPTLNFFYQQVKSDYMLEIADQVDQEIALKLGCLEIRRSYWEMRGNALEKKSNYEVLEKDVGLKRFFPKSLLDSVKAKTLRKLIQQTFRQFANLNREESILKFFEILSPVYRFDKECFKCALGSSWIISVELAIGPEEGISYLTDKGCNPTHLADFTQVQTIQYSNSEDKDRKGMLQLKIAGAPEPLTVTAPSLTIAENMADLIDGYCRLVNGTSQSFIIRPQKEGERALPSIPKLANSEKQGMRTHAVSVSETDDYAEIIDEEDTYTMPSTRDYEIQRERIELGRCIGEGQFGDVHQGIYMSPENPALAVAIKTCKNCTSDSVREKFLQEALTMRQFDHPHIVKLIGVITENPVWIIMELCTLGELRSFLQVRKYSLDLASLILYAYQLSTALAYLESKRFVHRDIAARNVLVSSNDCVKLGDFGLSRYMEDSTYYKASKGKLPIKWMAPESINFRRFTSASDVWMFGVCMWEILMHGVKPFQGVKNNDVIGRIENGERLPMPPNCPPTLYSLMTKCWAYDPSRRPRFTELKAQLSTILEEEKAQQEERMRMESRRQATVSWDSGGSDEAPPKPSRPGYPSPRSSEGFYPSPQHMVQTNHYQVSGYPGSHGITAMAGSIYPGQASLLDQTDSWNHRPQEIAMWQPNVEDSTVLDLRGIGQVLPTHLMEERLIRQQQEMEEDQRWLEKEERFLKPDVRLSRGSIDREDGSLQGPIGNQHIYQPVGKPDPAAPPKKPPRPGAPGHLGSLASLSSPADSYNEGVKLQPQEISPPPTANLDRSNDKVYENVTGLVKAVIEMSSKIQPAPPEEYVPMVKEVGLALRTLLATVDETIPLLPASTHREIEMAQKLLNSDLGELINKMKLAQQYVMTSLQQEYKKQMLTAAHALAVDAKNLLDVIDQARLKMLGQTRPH

[14] = system: Fibrinogen (Alexa647-labelled); test: fibrinogen binders on compound microarrays, profiling panel, artefact control for SMM control-protein annotation, biochemical, small-molecule microarray, 635/667 nm fluorescence (AID 1131); conditions: fibrinogen-A647 binding fluorescence, higher = more signal;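 also: z-score merges 667 nm fluorescence with per-spot signal-to-noise over triplicate slides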
[15] = molecular target: Follistatin (Homo sapiens) (UniProt P19883); test: follistatin binders on small-molecule microarrays, primary screen, biochemical, small-molecule microarray, 635/667 nm fluorescence (AID 1132); conditions: FST binding, 635 nm fluorescence, higher = more signal
Chain of Follistatin (Homo sapiens) (P19883 whole entry, looked up): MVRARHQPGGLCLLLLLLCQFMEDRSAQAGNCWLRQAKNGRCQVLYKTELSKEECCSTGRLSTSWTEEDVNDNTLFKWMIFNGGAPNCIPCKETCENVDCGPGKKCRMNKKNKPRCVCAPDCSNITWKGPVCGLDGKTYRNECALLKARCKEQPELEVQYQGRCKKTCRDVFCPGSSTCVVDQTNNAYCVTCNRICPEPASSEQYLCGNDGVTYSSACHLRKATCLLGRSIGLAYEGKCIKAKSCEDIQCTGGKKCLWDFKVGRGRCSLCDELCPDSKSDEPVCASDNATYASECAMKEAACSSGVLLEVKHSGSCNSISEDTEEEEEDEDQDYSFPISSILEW

[16] = molecular target: Fibroblast growth factor 2 (Homo sapiens) (UniProt P09038); test: FGF2 binders on small-molecule microarrays, primary screen, biochemical, small-molecule microarray, 635/667 nm fluorescence (AID 1133); conditions: small-molecule microarray binding, FGF2, fluorescence 635/667; higher = more signal
Chain of Fibroblast growth factor 2 (Homo sapiens) (P09038 whole entry, looked up): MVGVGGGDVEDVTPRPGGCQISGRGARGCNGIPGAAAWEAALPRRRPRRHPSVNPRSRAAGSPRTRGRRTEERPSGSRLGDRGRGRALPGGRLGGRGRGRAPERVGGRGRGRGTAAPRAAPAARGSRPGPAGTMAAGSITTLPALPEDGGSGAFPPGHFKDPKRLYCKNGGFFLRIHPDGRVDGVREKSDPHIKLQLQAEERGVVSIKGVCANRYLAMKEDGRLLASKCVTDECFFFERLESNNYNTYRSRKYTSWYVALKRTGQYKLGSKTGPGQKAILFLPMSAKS

[17] = mitochondrial membrane potential change in A549 cells, profiling panel, cell-based, JC-1 fluorescence, basal, 24 h, 100 nL (AID 1138); conditions: higher = more signal;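 also: A549 lung adenocarcinoma cells under basal conditions with no added stimulus; test concentration not given here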
[18] = system: Lefty1; test: Lefty1 binders on small-molecule microarrays, primary screen, biochemical, small-molecule microarray, 635/667 nm fluorescence (AID 1139); conditions: small-molecule microarray binding, fluorescence 635/667; higher = more signal
[19] = system: wheat germ agglutinin (Triticum aestivum), Alexa647-labelled; test: wheat germ agglutinin binders on compound microarrays, profiling panel, artefact control for SMM control-protein annotation, biochemical, small-molecule microarray, 635/667 nm fluorescence (AID 1140); conditions: WGA-A647 binding, 635 nm fluorescence, higher = more signal;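 also: score merges 667 nm feature emission with signal to noise over triplicate slides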
[20] = molecular target: Luciferin 4-monooxygenase (Photinus pyralis) (UniProt P08659); test: firefly luciferase enzyme inhibitors, primary screen, biochemical, luminescence, purified enzyme, 2006 set (AID 1141); conditions: SteadyGlo luminescence, 30 min, higher = more signal, called active from +8 up or from −8 down;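 also: cell-free assay with purified firefly luciferase at 100 ng per well in PBS; test concentration not given here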
Chain of Luciferin 4-monooxygenase (Photinus pyralis) (P08659 whole entry, looked up): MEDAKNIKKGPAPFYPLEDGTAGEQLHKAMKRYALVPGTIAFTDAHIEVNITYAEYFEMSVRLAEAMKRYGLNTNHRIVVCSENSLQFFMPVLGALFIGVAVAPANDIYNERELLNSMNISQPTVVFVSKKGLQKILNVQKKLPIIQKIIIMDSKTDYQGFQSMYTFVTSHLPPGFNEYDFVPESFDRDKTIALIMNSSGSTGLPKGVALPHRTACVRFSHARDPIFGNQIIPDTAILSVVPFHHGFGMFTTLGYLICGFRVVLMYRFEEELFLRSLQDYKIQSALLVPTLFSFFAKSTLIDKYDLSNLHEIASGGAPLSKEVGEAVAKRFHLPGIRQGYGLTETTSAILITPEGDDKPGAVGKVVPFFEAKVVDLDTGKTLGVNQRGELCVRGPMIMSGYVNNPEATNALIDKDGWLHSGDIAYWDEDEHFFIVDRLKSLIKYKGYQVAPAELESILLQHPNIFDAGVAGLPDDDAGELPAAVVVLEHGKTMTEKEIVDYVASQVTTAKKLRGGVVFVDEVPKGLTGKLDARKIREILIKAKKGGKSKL

SMILES	composite z-score [1]	composite Z-score [2]	composite z-score [3]	composite z-score [4]	composite z-score [5]	composite z-score [6]	composite z-score [7]	composite z-score [8]	composite z-score [9]	composite z-score [10]	composite z-score [11]	composite z-score [12]	composite z-score [13]	composite z-score [14]	composite z-score [15]	composite z-score [16]	z-score [17]	composite z-score [18]	composite z-score [19]	z-score [20]
C[C@@H]1C=CCC(=O)OC[C@H](C)C(=O)N2CCC[C@H]2C(=O)OC1	-0.12	0.608 (inactive)	-0.143	-0.0338	-0.0527	-0.0199	0.0742	1.14	1.58	0.182	2.67	0.589	-0.344	-0.592	1.31	1.74	-0.741	1.59	-0.273	1.1 (inactive)
CN(C)c1ccc(C(O)C2C=CC3C(=O)N(c4ccccc4)C(=O)C3N2Nc2ccccc2F)cc1 (stereo not given)	0.62	-0.122 (inactive)	0.134	0.0605	0.522	1.11	-0.301	0.87	-0.371	0.676	1.68	1.24	0.0651	0.793	0.404	-0.872	-1.06	0.0136	0.792	-0.484 (inactive)
CC(C)[C@@H](OCc1ccccc1)[C@H](C)C=NO[C@H](C)c1cn([C@H](CO)Cc2ccccc2)nn1	0.0792	0.0599 (inactive)	-0.0362	-0.163	0.0227	0.544	0.294	1.01	0.779	0.392	0.424	0.222	-0.238	0.286	0.171	0.446	0.506	0.913	0.106	-1.62 (inactive)
CCOC(=O)CCN1C(=O)[C@H]2[C@H]3[C@H](O)[C@H](O)CC(=NOCc4ccccc4)[C@@H]3CC[C@H]2C1=O	0.762	0.415 (inactive)	-0.0996	-0.199	0.381	0.317	0.784	0.37	0.116	0.246	-0.261	0.717	0.163	0.983	0.722	0.383	-0.217	0.963	-0.0855	0.883 (inactive)
O=C1CCCC2OC12C(O)CCc1ccccc1 (stereo not given)	-0.0592	0.319 (inactive)	-0.0581	-0.185	-0.22	-0.324	-0.2	0.17	0.594	0.594	0.259	-0.0206	0.0538	0.558	0.321	0.268	0.112	0.279	-0.0681	-0.443 (inactive)
COc1ccc(O[C@H]2C=C[C@@H](c3ccccc3)O[C@@H]2COC(=O)CCC(C)=NO[C@H](C)c2cn([C@@H]3COC[C@H]3O)nn2)cc1	0.454	0.362 (inactive)	-0.015	-0.211	-0.106	-0.208	0.263	0.771	0.656	0.427	1	0.225	0.149	0.517	0.368	0.459	-1.56	0.701	-0.151	0.884 (inactive)
CC(C)=NOCc1cccc(-c2cc(-c3ccccc3)no2)c1	-0.0583	0.123 (inactive)	0.062	-0.203	0.257	0.686	0.0499	1	0.564	1.02	0.545	0.974	0.882	0.464	0.973	0.727	0.732	0.92	0.848	-0.158 (inactive)
CCOC(=O)NN=C1C[C@@H](O)[C@@H](O)[C@@H]2[C@@H]3C(=O)N(C[C@@H]4CCCO4)C(=O)[C@@H]3CC[C@@H]12	0.16	-0.354 (inactive)	0.0927	-0.166	0.0815	0.361	0.649	0.339	0.0214	0.437	0.193	0.329	0.295	0.216	0.306	0.436	0.39	0.344	0.386	-0.439 (inactive)
COc1cccc([C@@H]2Oc3ccc(Br)cc3C(=O)[C@H]2O)c1	0.705	0.38 (inactive)	-0.0111	-0.084	0.439	0.599	0.214	0.26	0.432	1.11	0.26	0.615	0.586	0.946	0.453	0.267	1.08	0.732	0.282	-3.5 (inactive)
C=CC[C@@H]1C=C[C@H](ON=C[C@@H](OC)[C@H](C)C=CCC(=O)OC)[C@@H](CO)O1	-0.286	0.0176 (inactive)	0.062	-0.0242	0.131	0.336	-0.108	0.496	0.075	-0.225	-0.179	0.296	0.191	-0.613	0.234	0.13	-0.019	0.566	-1.06	0.191 (inactive)
COCCOC(=O)N1C(=O)[C@@]2(c3cc(C#CC4(O)CCCCCC4)ccc31)[C@H](C(=O)N1CCN(c3ncccn3)CC1)[C@H]1C(=O)O[C@H](c3ccccc3)[C@H](c3ccccc3)N1[C@@H]2c1ccc(OCCO)cc1	0.408	-0.108 (inactive)	0.178	-0.112	0.375	0.714	0.857	1.3	0.659	1.18	2.08	1.2	0.289	0.889	1.29	1.35	-1.34	0.637	1.09	-2.19 (inactive)
COC(=O)[C@H](C)NC(=O)CCC1CC(OC(=O)NCc2cccc3ccccc23)CC2(CCCC(COC(=O)NCCc3ccc(Cl)cc3)O2)O1 (stereo not given in full)	0.147	0.108 (inactive)	-0.176	-0.0868	0.535	0.631	-0.422	1.23	-0.0578	0.946	0.591	1.06	0.178	0.228	0.225	0.212	0.179	1.03	0.411	0.632 (inactive)
CCCCCCc1nc(CCCc2cc3c(c(CCCCCC)n2)[Si](C(C)C)(C(C)C)O[C@H]3c2ccccc2)cc2c1[Si](C(C)C)(C(C)C)O[C@H]2c1ccccc1	-0.27	0.248 (inactive)	-0.0284	-0.14	-0.156	-0.0088	-0.0919	-0.14	-0.0538	0.314	-0.246	-0.526	-0.43	-1.19	0.385	-0.0811	0.669	0.778	-0.0778	0.733 (inactive)
CCN1C(=O)[C@H]2[C@H]3[C@H](O)[C@H](O)CC(=NOCC=C(C)CCC=C(C)C)[C@H]3CC[C@H]2C1=O	-1.33	-0.768 (inactive)	0.0876	-0.182	0.578	0.41	0.714	1.3	1.3	-0.0616	0.918	1.1	0.123	0.0065	1.26	1.51	-0.298	1.58	-0.207	-0.279 (inactive)
O=C1C[C@@H](O)[C@@H](O)[C@@H]2[C@@H]3C(=O)N(c4cccc(Oc5ccccc5)c4)C(=O)[C@@H]3CC[C@@H]12	0.164	-0.397 (inactive)	0.0496	0.0364	0.285	0.625	0.318	1.03	0.364	0.899	0.161	0.783	0.35	0.725	0.91	0.679	0.844	0.661	0.428	-0.44 (inactive)
CCOC(=O)[C@H](Cc1ccccc1)NC(=O)CCC1CC(OC(=O)NCc2ccc3c(c2)OCO3)CC2(CCCC(COC(=O)NCc3ccccc3)O2)O1 (stereo not given in full)	0.3	0.255 (inactive)	0.0437	-0.0728	0.373	0.248	0.0766	1.06	0.261	0.915	1	1.12	-0.108	0.347	0.725	0.69	1.64	0.688	0.335	0.66 (inactive)
COC(=O)CC1OC1[C@H](C)[C@@H](OC)C(C)C (stereo not given in full)	-0.294	0.406 (inactive)	-0.0647	-0.124	0.232	-0.64	0.229	-0.22	1.03	-0.321	-0.0177	0.212	-0.405	0.745	0.623	0.443	3.01	0.786	0.733	-1.73 (inactive)
COC(=O)C1=C(C)N(Cc2ccccc2)[C@]23O[C@](C(=O)OC)(C(=O)N2[C@@H]1c1ccccc1)[C@H]1CCOC(=O)[C@H]13	0.735	0.493 (inactive)	-0.0587	-0.131	0.0198	-0.12	0.21	-0.0775	0.702	0.0349	0.038	0.192	0.149	0.628	0.384	0.52	0.328	1.41	0.84	-0.431 (inactive)
C=CCOC(=O)[C@H]1[C@@H]2C(=O)O[C@@H](c3ccccc3)[C@@H](c3ccccc3)N2[C@@H](c2ccc(OCCOC(=O)[C@H]3C[C@H]4C(=O)N[C@@H](Cc5ccccc5)C(=O)N4[C@H]3c3ccc(O)cc3)cc2)[C@]12C(=O)Nc1ccccc12	-0.757	0.89 (inactive)	-0.0932	-0.131	0.553	1.71	0.832	1.31	1.38	1.16	2.22	1.13	1.23	0.51	1.46	1.67	-1.58	1.46	0.654	-2.01 (inactive)
CC(C)C[C@@H]1NC(=O)[C@H]2C[C@@H](C(=O)NCCCCCCN(C)C)[C@@H](c3cccc(OCCO)c3)N2C1=O	-0.615	2.07 (inactive)	0.16	-0.153	0.557	2.81	1.44	1.31	1.47	1.09	2.19	1.01	0.204	0.0478	1.3	1.6	-0.0993	1.65	0.591	-0.156 (inactive)
